# Measured values: the supplement of paper PMC6555819
# What was measured:
# Experiment in all cases: PBM binding z-score (relative to random genomic background probes); higher = stronger binding; sequences stand for … in GC…GCGATTGACAGCGTAGAATGAAGG
# [1] = test system: FXR:RXRa (NR concentration 270 nM, RXRa partner concentration 90 nM)
# Summary of the method: (§1)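 Binding buffer was PBS pH 7.4 with 2% milk, 0.02% Triton X-100, 1 mM DTT, 0.2 mg/mL BSA and 0.4 mg/ml salmon testes DNA. In it, ligand-free nuclear receptor dimers were incubated 1 h on custom Agilent 4×180K protein-binding microarrays carrying double-stranded probes. Antibodies against each partner (one per run) detected binding, and z-scores were calculated against random background probes after regression normalization of scanned fluorescence.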
# [2] = test system: LXRa:RXRa (NR concentration 270 nM, RXRa partner concentration 90 nM)
# Summary of the method: as §1
# [3] = test system: LXRa homodimer (NR concentration 270 nM)
# Summary of the method: as §1
# [4] = test system: LXRb:RXRa (NR concentration 270 nM, RXRa partner concentration 90 nM)
# Summary of the method: as §1
# [5] = test system: LXRb homodimer (NR concentration 270 nM)
# Summary of the method: as §1
# [6] = test system: PPARa:RXRa (NR concentration 270 nM, RXRa partner concentration 90 nM)
# Summary of the method: as §1
# [7] = test system: PPARg:RXRa (NR concentration 180 nM, RXRa partner concentration 90 nM)
# Summary of the method: as §1
# [8] = test system: PPARg:RXRa 270nM:90nM, anti-RXR (NR concentration 270 nM, RXRa partner concentration 90 nM)
# Summary of the method: as §1
# [9] = test system: PPARg:RXRa 30nM:10nM, anti-RXR (NR concentration 30 nM, RXRa partner concentration 10 nM)
# Summary of the method: as §1
# [10] = test system: PPARg:RXRa 90nM:30nM, anti-RXR (NR concentration 90 nM, RXRa partner concentration 30 nM)
# Summary of the method: as §1
Sequence,PBM binding z-score [1],PBM binding z-score [2],PBM binding z-score [3],PBM binding z-score [4],PBM binding z-score [5],PBM binding z-score [6],PBM binding z-score [7],PBM binding z-score [8],PBM binding z-score [9],PBM binding z-score [10]
TCGAGTAGGTTAGTCGGGGCTTTCAGCCAACATA,-0.154,-0.116,-0.783,-0.0101,-1.08,0.158,-0.922,0.148,0.909,0.595
GGAACGAGGGCATTCGAGTTGATAGGATGGCGAT,1.38,1.66,-0.255,-0.172,-0.504,1.12,1.01,0.531,-0.182,-0.00549
AGAATAAGGTTAAGATCAGGGAAACAGAATACAT,2.47,2.22,0.239,2.09,0.458,3.06,1.75,1.62,0.741,1.19
AGAAGGAGGTTATTAAGATCAGGGAATTGCGGTC,1.12,1.36,0.522,1.46,0.654,2.01,1.01,1.31,0.314,0.827
TAGCCTAGGTCATGCGGACCAGTATAGTGTCGGC,3.93,3,0.318,1.59,-0.198,3.33,1.99,2.5,0.202,1.38
GGAACGAGGGCATTCGAGTTGATAGTATGGCGAT,1.62,1.71,-0.324,0.436,-0.544,1.62,1.13,1.22,0.197,0.753
ATATGTACGTTATCGGGTCATTCAGTTTGCGCAT,2.05,2.01,1.02,2.32,1.03,2.67,1.3,1.35,0.0555,0.972
GCTCGGAGGACAAGGTCAGATCTTTGTCCGTAGA,2.14,2.12,-0.175,1.87,-0.0535,2.68,0.835,1.44,-0.124,0.769
GATACAGGGTCAAGGCCAGGGTACGCGTATTGAT,6.68,4.26,-0.139,3.62,-0.397,5.82,5.63,5.3,2.2,4.46
CCTCGGAGGATAGAAGGTCAGAGCTGTCCGCTTT,1,1.57,0.218,1.21,-0.745,1.83,-0.0434,1.26,-0.528,0.571
TATCCTAGGTCATGCGGGCCAGTATAGTGTCGGC,4.73,5.7,4.76,2.7,2.07,4.14,3.92,3.74,1.55,2.88
ATCTCTAGGAAAAAGTTCAGTGAATCCCGAGGAT,0.0166,0.275,0.466,0.0384,0.735,0.653,1.18,3.25,1.41,2.47
TCTCGGAGGACTCGAAAGGTCAGAGCTCGACATC,1.95,2.86,1.04,2.66,-0.682,3.21,0.567,2.34,2.29,1.88
CCTACTGGGCCATAAAGGTCATTGATGCCGATAA,3.55,4.42,3.57,4.21,0.574,4.79,4.32,4.68,2.1,4.45
CCGGACAGGTGAGAAGGTAACTCAGCCTCGATTA,-0.332,-0.196,-0.289,-0.26,-0.839,0.454,0.347,0.118,-0.24,-0.183
TCTTGTAGATCAGCAGTTTAAGAAAGCTGGCCAA,0.068,-0.0226,-0.271,0.182,-0.0391,0.33,-0.762,1.27,2.68,2.09
TCTATTAGTTGATTAGGGCGACCGAAACAGCGGA,0.395,0.617,0.293,0.356,0.556,0.801,-0.0653,1.73,3.64,2.8
AGAATGAGGGCACGCTGAGTTGATAGCAGAGTAG,1.27,1.11,-0.448,0.487,-0.735,2.7,2.69,2.62,0.921,1.87
CGAACTAGGTCATTGACAGGACAGTAAATAGTAA,4.05,2.93,0.467,2.31,-0.338,4.66,7.77,6.44,3.43,5.8
TTACCAAGGTGAGCTGAAGTCGTTGATCCAACTC,-0.293,-0.529,-0.801,-0.542,-1.23,0.187,-0.231,0.143,-0.185,0.0287
TCGAGTAGGTTACCAATGGGGAATTCAGCTTTCT,0.0745,0.417,-0.56,0.355,-0.737,0.977,0.304,1.2,0.963,1.18
GCTTCTAGGTCAGGTTGGTCAGCTAACGGGTACG,1.94,1.19,-0.092,1.17,1.34,2.57,3.16,3.17,0.647,2.22
CGAACGAGGGCATGAGTTGATAGCAAATGCCGAT,0.545,0.339,-0.654,0.279,-0.902,1.71,1.35,1.57,0.0506,0.976
